From PubChem BioAssay (NCATS) come the findings set out here.

Records with an inconclusive call do not appear. Unmarked numbers belong to inactive results. Activity calls are given as the source filed them. Calls come from the whole dose curve; as a rule, active = well fitted inhibition curve with a large enough effect; inconclusive = small, poorly fitted or top-dose-only effect; inactive = flat fitted curve, though single readings scatter.

For test [1], the target named is Glutathione peroxidase 1 (Homo sapiens) (UniProt P07203). In words: Primary qHTS Assay for Inhibitors of Recombinant Selenoprotein Glutathione Peroxidase 1 (GPX1) (AID 1845191). The gist of the method:
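GR-coupled readout: NADPH consumption tracked by fluorescence, ex 340/em 450 nm, at t=0 and after 15 min at RT. Final mix 10 nM GPX1, 1 mM GSH, 0.5 mM CHP, 0.5 mM NADPH, 100 nM GR, 0.01% BSA, following 30 min enzyme–compound preincubation.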
Background: In qHTS, concentration-response curves come from the screen itself.

Test [2] deals with Phospholipid hydroperoxide glutathione peroxidase GPX4 (Homo sapiens) (UniProt P36969). In words: Primary qHTS Assay for Inhibitors of Recombinant Selenoprotein Glutathione Peroxidase 4 (GPX4) (AID 1845192). For activity change, negative = inhibition: series mostly up to about 50 µM. In a few lines: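 Steps: GPX4 plus compound, 30 min RT; add GR/GSH/NADPH master mix; start with cumene hydroperoxide; read 340/450 nm fluorescence at 0 and 15 min. Finals were 200 nM GPX4, 1 mM GSH, 0.5 mM CHP, 0.5 mM NADPH, 100 nM GR.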
Chain of Phospholipid hydroperoxide glutathione peroxidase GPX4 (Homo sapiens) (P36969 whole entry, looked up): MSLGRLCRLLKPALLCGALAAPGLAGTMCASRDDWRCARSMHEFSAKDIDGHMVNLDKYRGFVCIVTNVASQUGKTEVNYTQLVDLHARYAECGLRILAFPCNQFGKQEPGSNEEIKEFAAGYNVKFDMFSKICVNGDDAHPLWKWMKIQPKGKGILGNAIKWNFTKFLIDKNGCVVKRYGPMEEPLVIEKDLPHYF
% is set by controls: 0 for no effect and ±100 for the full control effect; potency is the fitted concentration of half-maximal effect.
Note: nearly all actives have a fitted effect of over 65% in size.

Chain of Glutathione peroxidase 1 (Homo sapiens) (P07203 whole entry, looked up): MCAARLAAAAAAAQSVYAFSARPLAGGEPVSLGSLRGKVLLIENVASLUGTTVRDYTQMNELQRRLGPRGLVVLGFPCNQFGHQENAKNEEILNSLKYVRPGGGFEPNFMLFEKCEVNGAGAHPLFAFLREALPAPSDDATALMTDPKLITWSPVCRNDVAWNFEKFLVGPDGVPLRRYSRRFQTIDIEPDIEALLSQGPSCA

For the compound `CCCCC(F)(F)C1(O)CCC2C(CC(=O)C2CCCCCCC(=O)O)O1` (stereo not given), the Potency result in test [1] and in test [2] was “inactive” throughout.

Consider `CCC(C)C(NC(=O)C(Cc1ccc(O)cc1)NC(=O)C(NC(=O)C(CCCN=C(N)N)NC(=O)C(N)CC(=O)O)C(C)C)C(=O)NC(Cc1cnc[nH]1)C(=O)N1CCCC1C(=O)NC(Cc1ccccc1)C(=O)O` (stereo not given), for which the Potency entry in test [1] and in test [2] was “inactive” each time.

As for `N#Cc1c(N2C[C@@H]3NCCO[C@H]3C2)c(F)cc2c(=O)c(C(=O)O)cn(C3CC3)c12`, the Potency entry in test [1] and in test [2] was “inactive” in each case.

As to `CO/N=C(\C(=O)N[C@@H]1C(=O)N2C(C(=O)O)=C(Cn3ccc(=N)n3CCO)CS[C@H]12)c1csc(N)n1`, the Potency in test [1] was 18 µM (active). Besides, the Potency result in test [2] is “inactive”.

As for `C[C@H](Cc1cc2c(c(C(N)=O)c1)N(CCCO)CC2)NCCOc1ccccc1OCC(F)(F)F`, the Potency entry in test [1] and in test [2] was “inactive” each time.

Take `OC[C@H]1OC(O)C[C@@H](O)[C@@H]1O` (stereo not given in full): the Potency entry in test [1] and in test [2] was “inactive” throughout.

For the compound `Clc1ccc(CCCOCCCN2CCCCC2)cc1`, the Potency result in test [1] and in test [2] was “inactive” each time.

For the compound `Cc1oc(=O)oc1COC(=O)N1CC[C@@H](N2CC/C(=C\C3=C(C(=O)O)N4C(=O)[C@@H](NC(=O)/C(=N/O)c5nsc(N)n5)[C@H]4SC3)C2=O)C1`, the Potency was 7.18 µM (active) in test [1] and 10 µM (active) in test [2].

Take `COc1ccc(-c2c(Cl)ncn2-c2ccc(S(N)(=O)=O)cc2)cc1F`: the Potency result in test [1] and in test [2] was “inactive” each time.

Regarding `C[C@H](CCC(=O)O)[C@H]1CC[C@H]2[C@@H]3CC[C@@H]4C[C@H](O)CC[C@]4(C)[C@@H]3C[C@H](O)[C@]12C`, the Potency result in test [1] and in test [2] was “inactive” in each case.

As to `O=[N+]([O-])c1ccc(/C=C/c2cccc(CO)n2)o1`, the Potency result in test [1] and in test [2] was “inactive” each time.

As for `C[C@]12C=CC(=O)C=C1CC[C@@H]1[C@@H]2[C@@H](O)C[C@@]2(C)[C@H]1CC[C@]2(O)C(=O)COP(=O)(O)O`, the outcome was “inactive [at 9.52 µM]” in test [1] and “inactive [at 9.73 µM]” in test [2].

On to `CC(C)OC(=O)[C@H](C)N[P@@](=O)(OC[C@H]1O[C@@H](n2ccc(=O)[nH]c2=O)[C@](C)(F)[C@@H]1O)Oc1ccccc1`, for which the Potency result in test [1] and in test [2] was “inactive” each time.

On to `CCCCCCCC(=O)N[C@H](CN1CCCC1)[C@H](O)c1ccc2c(c1)OCCO2`, for which the Potency result in test [1] and in test [2] was “inactive” in each case.

`C[N+](C)(C)CCOP(=O)([O-])OP(=O)(O)OC[C@H]1OC(n2ccc(N)nc2=O)[C@H](O)[C@@H]1O` (stereo not given in full): in test [1], the outcome is “inactive [at 0.4 µM]”. The activity change, negative = inhibition in test [2] was 0.205% [at 0.409 µM].

Turning to `CCN1CCC(=C2c3ccccc3CCc3ccccc32)C1C` (stereo not given), the Potency entry in test [1] and in test [2] was “inactive” each time.

In the case of `C[C@@H]1O[C@@H](O[C@@H]2/C=C/C=C/C=C\C=C\C[C@H](C)OC(=O)/C=C/[C@H]3O[C@@H]3C[C@H](O)C[C@]3(O)C[C@@H](O)[C@@H](C(=O)O)[C@H](C2)O3)[C@H](O)[C@H](N)[C@@H]1O`, the Potency result in test [1] was “inactive”. For the same compound, the activity change, negative = inhibition in test [2] was -18.7% [at 9.73 µM].

Turning to `CCCCC[C@@H](O)CC[C@H]1[C@@H]2Cc3cccc(OCC(=O)O)c3C[C@@H]2C[C@@H]1O`, the Potency result in test [1] and in test [2] was “inactive” each time.

As for `CCCCC(C)(O)CC=C[C@H]1[C@H](O)CC(=O)[C@H]1CCCCCCC(=O)OC` (stereo not given in full), the Potency result in test [1] and in test [2] was “inactive” each time.

For the compound `O=C(O)C[C@@H]1CC[C@H](NC(=O)Cc2cccs2)B(O)O1`, the Potency entry in test [1] and in test [2] was “inactive” each time.

Consider `Cc1nccn1CCC(C(N)=O)(c1ccccc1)c1ccccc1`, for which the Potency result in test [1] and in test [2] was “inactive” in each case.

For `O=c1c2c(c1=O)N(CCP(=O)(O)O)CCCN2`, the Potency entry in test [1] and in test [2] was “inactive” throughout.

In the case of `CCNC(=O)CCC/C=C\C[C@@H]1[C@@H](/C=C/[C@@H](O)CCc2ccccc2)[C@H](O)C[C@@H]1O`, the Potency result in test [1] and in test [2] was “inactive” each time.

On to `OC(c1ccccc1)(c1ccccc1)C12CC[N+](CCOCc3ccccc3)(CC1)CC2`, for which the Potency entry in test [1] and in test [2] was “inactive” in each case.

Take `CCCC(=O)O[C@]1(C(=O)COC(C)=O)CC[C@H]2C3C[C@H](F)C4=CC(=O)C=C[C@]4(C)[C@@]3(F)[C@@H](O)C[C@@]21C` (stereo not given in full): the Potency entry in test [1] and in test [2] was “inactive” in each case.

Turning to `CCC(=O)O[C@@H]1[C@@H](C)O[C@@H](O[C@H]2[C@H](N(C)C)[C@@H](O)[C@H](O[C@H]3[C@@H](CC=O)C[C@@H](C)[C@@H](OC(C)=O)/C=C/C=C/C[C@@H](C)OC(=O)C[C@@H](OC(=O)CC)[C@@H]3OC)O[C@@H]2C)C[C@]1(C)OC(C)=O`, the Potency entry in test [1] and in test [2] was “inactive” throughout.

On to `CN(C)CC(=O)O`, for which the Potency result in test [1] and in test [2] was “inactive” each time.

For `OC[C@H]1O[C@H](O[C@H]2[C@H](O)[C@@H](O)[C@H](O)O[C@@H]2CO)[C@H](O)[C@@H](O)[C@@H]1O`, the Potency result in test [1] and in test [2] was “inactive” in each case.

Regarding `CC(C)(C)NCC(O)COc1ccccc1C#N` (stereo not given), the Potency result in test [1] and in test [2] was “inactive” in each case.

Regarding `OC[C@H]1O[C@@H](OC[C@H]2O[C@@H](O[C@@H]3[C@@H](O)[C@H](O)O[C@H](CO)[C@H]3O)[C@H](O)[C@@H](O[C@@H]3O[C@H](CO)[C@@H](O)[C@H](O)[C@H]3O)[C@@H]2O)[C@H](O)[C@@H](O)[C@@H]1O`, the Potency entry in test [1] and in test [2] was “inactive” in each case.
